{"source": "the supplement of paper PMC8728848", "assay_in_all_cases": "glycan array binding signal (z-score within array); higher = stronger binding", "settings_in_all_cases": "glycan notation: IUPAC condensed, linker removed", "key": {"[1]": {"molecular_target": "Fuc(a1-2)Gal(b1-3)GalNAc(b1-3)Gal", "summary_of_the_method": "(§1)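 Glycan array binding is given as a within-array Z-score, which can be read as non-binding when negative. The arrays, 3228 of them, came from the Consortium for Functional Glycomics database and were retained only where the protein sequence was available. Z-scores were averaged across arrays of the same protein sequence at different concentrations or buffers and across linkers.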"}, "[2]": {"molecular_target": "Fuc(a1-2)Gal(b1-3)[Fuc(a1-4)]GlcNAc(b1-3)[Gal(b1-4)GlcNAc(b1-6)]Gal(b1-4)Glc", "summary_of_the_method": "as §1"}, "Fuc(a1-2)Gal(b1-4)GlcNAc": {"molecular_target": "Fuc(a1-2)Gal(b1-4)GlcNAc", "summary_of_the_method": "as §1"}, "[3]": {"molecular_target": "Fuc(a1-2)Gal(b1-4)GlcNAc(b1-3)GalNAc", "summary_of_the_method": "as §1"}, "[4]": {"molecular_target": "Fuc(a1-2)Gal(b1-4)GlcNAc6S", "summary_of_the_method": "as §1"}, "Fuc(a1-2)Gal6S(b1-4)Glc": {"molecular_target": "Fuc(a1-2)Gal6S(b1-4)Glc", "summary_of_the_method": "as §1"}, "Fuc(a1-2)[Gal(a1-3)]Gal": {"molecular_target": "Fuc(a1-2)[Gal(a1-3)]Gal", "summary_of_the_method": "as §1"}, "[5]": {"molecular_target": "Fuc(a1-2)[Gal(a1-3)]Gal(b1-4)GlcNAc", "summary_of_the_method": "as §1"}, "[6]": {"molecular_target": "Fuc(a1-2)[Gal(a1-3)]Gal(b1-4)GlcNAc(b1-2)Man(a1-3)[Fuc(a1-2)[Gal(a1-3)]Gal(b1-4)GlcNAc(b1-2)Man(a1-6)]Man(b1-4)GlcNAc(b1-4)GlcNAc", "summary_of_the_method": "as §1"}, "[7]": {"molecular_target": "Fuc(a1-2)[GalNAc(a1-3)]Gal(b1-3)GlcNAc(b1-2)Man(a1-3)[Fuc(a1-2)[GalNAc(a1-3)]Gal(b1-3)GlcNAc(b1-2)Man(a1-6)]Man(b1-4)GlcNAc(b1-4)GlcNAc", "summary_of_the_method": "as §1"}, "[8]": {"molecular_target": "Fuc(a1-2)[GalNAc(a1-3)]Gal(b1-4)GlcNAc", "summary_of_the_method": "as §1"}, "[9]": {"molecular_target": "Fuc(a1-2)[GalNAc(a1-3)]Gal(b1-4)GlcNAc(b1-2)Man(a1-3)[Fuc(a1-2)[GalNAc(a1-3)]Gal(b1-4)GlcNAc(b1-2)Man(a1-6)]Man(b1-4)GlcNAc(b1-4)GlcNAc", "summary_of_the_method": "as §1"}, "[10]": {"molecular_target": "Fuc(a1-2)[GalNAc(a1-3)]Gal(b1-4)GlcNAc(b1-3)Gal(b1-4)GlcNAc", "summary_of_the_method": "as §1"}, "[11]": {"molecular_target": "Fuc(a1-2)[GalNAc(a1-3)]Gal(b1-4)GlcNAc(b1-3)Gal(b1-4)GlcNAc(b1-3)Gal(b1-4)GlcNAc", "summary_of_the_method": "as §1"}, "[12]": {"molecular_target": "Fuc(a1-3)[Gal(b1-4)]GlcNAc", "summary_of_the_method": "as §1"}, "Fuc(b1-3)GlcNAc": {"molecular_target": "Fuc(b1-3)GlcNAc", "summary_of_the_method": "as §1"}, "[13]": {"molecular_target": "Gal(a1-3)Gal(b1-3)GlcNAc(b1-2)Man(a1-3)[Gal(a1-3)Gal(b1-3)GlcNAc(b1-2)Man(a1-6)]Man(b1-4)GlcNAc(b1-4)GlcNAc", "summary_of_the_method": "as §1"}, "[14]": {"molecular_target": "Gal(a1-3)Gal(b1-4)GlcNAc(b1-3)GalNAc", "summary_of_the_method": "as §1"}, "[15]": {"molecular_target": "Gal(a1-3)Gal(b1-4)[Fuc(a1-3)]GlcNAc", "summary_of_the_method": "as §1"}, "Gal(a1-6)Glc": {"molecular_target": "Gal(a1-6)Glc", "summary_of_the_method": "as §1"}, "Gal(b1-3)Gal": {"molecular_target": "Gal(b1-3)Gal", "summary_of_the_method": "as §1"}, "[16]": {"molecular_target": "Gal(b1-3)GalNAc(b1-3)Gal(a1-4)Gal(b1-4)Glc", "summary_of_the_method": "as §1"}, "Gal(b1-3)GlcNAc": {"molecular_target": "Gal(b1-3)GlcNAc", "summary_of_the_method": "as §1"}, "[17]": {"molecular_target": "Gal(b1-4)GlcNAc(a1-6)Gal(b1-4)GlcNAc", "summary_of_the_method": "as §1"}, "[18]": {"molecular_target": "GlcNAc(a1-3)Gal(b1-4)GlcNAc", "summary_of_the_method": "as §1"}, "[19]": {"molecular_target": "GlcNAc(a1-4)Gal(b1-3)GlcNAc", "summary_of_the_method": "as §1"}, "[20]": {"molecular_target": "GlcNAc(b1-4)GlcNAc(b1-4)GlcNAc(b1-4)GlcNAc(b1-4)GlcNAc(b1-4)GlcNAc", "summary_of_the_method": "as §1"}, "Kdn(a2-3)Gal(b1-4)Glc": {"molecular_target": "Kdn(a2-3)Gal(b1-4)Glc", "summary_of_the_method": "as §1"}, "[21]": {"molecular_target": "Neu5Ac(a2-3)Gal(b1-3)GlcNAc6S", "summary_of_the_method": "as §1"}, "[22]": {"molecular_target": "Neu5Ac(a2-3)Gal(b1-3)[Fuc(a1-4)]GlcNAc(b1-3)Gal(b1-3)[Fuc(a1-4)]GlcNAc", "summary_of_the_method": "as §1"}, "[23]": {"molecular_target": "Neu5Ac(a2-3)Gal(b1-4)GlcNAc(b1-3)Gal(b1-4)[Fuc(a1-3)]GlcNAc", "summary_of_the_method": "as §1"}, "[24]": {"molecular_target": "Neu5Ac(a2-3)Gal(b1-4)[Fuc(a1-3)]GlcNAc", "summary_of_the_method": "as §1"}, "[25]": {"molecular_target": "Neu5Ac(a2-3)Gal(b1-4)[Fuc(a1-3)]GlcNAc6S", "summary_of_the_method": "as §1"}, "[26]": {"molecular_target": "Neu5Ac(a2-3)[GalNAc(b1-4)]Gal(b1-4)Glc", "summary_of_the_method": "as §1"}, "[27]": {"molecular_target": "Neu5Ac(a2-6)GlcNAc(b1-4)GlcNAc(b1-4)GlcNAc", "summary_of_the_method": "as §1"}, "[28]": {"molecular_target": "Neu5Ac(a2-8)Neu5Ac(a2-8)Neu5Ac(a2-8)Neu5Ac(a2-3)[GalNAc(b1-4)]Gal(b1-4)Glc", "summary_of_the_method": "as §1"}, "[29]": {"molecular_target": "Neu5Gc(a2-3)Gal(b1-4)[Fuc(a1-3)]GlcNAc", "summary_of_the_method": "as §1"}}, "note": "Many of the other results were omitted from the sample, so the strongest signals are more common in it than they were.", "data": [{"binder": "GH98CBM51-1 (Streptococcus pneumoniae) (protein) MTYLSDMDWSSATHGDIDKTKTVQKDAPFTTGNKGEHTKISLLTSDDKVKYFDKGIGTVADSPSVISYDISGQGFEKFETYIGIDQSANSSRSDHAVVDRIEIEIDGKVVYSSSVTNPEGFRYNTQAQFISVTIPQNAKKISLKSFAGEHTWGDEVVFADAKLIKTVST", "values": [{"measurement": "glycan array binding signal (z-score)", "setting": "[1]", "result": -0.187}, {"measurement": "glycan array binding signal (z-score)", "setting": "[2]", "result": -0.19}, {"measurement": "glycan array binding signal (z-score)", "setting": "Fuc(a1-2)Gal(b1-4)GlcNAc", "result": -0.191}, {"measurement": "glycan array binding signal (z-score)", "setting": "[3]", "result": -0.194}, {"measurement": "glycan array binding signal (z-score)", "setting": "[4]", "result": -0.194}, {"measurement": "glycan array binding signal (z-score)", "setting": "Fuc(a1-2)Gal6S(b1-4)Glc", "result": -0.185}, {"measurement": "glycan array binding signal (z-score)", "setting": "Fuc(a1-2)[Gal(a1-3)]Gal", "result": 5.96}, {"measurement": "glycan array binding signal (z-score)", "setting": "[5]", "result": 5.12}, {"measurement": "glycan array binding signal (z-score)", "setting": "[6]", "result": 8.05}, {"measurement": "glycan array binding signal (z-score)", "setting": "[7]", "result": -0.122}, {"measurement": "glycan array binding signal (z-score)", "setting": "[8]", "result": 5.07}, {"measurement": "glycan array binding signal (z-score)", "setting": "[9]", "result": 5.04}, {"measurement": "glycan array binding signal (z-score)", "setting": "[10]", "result": 5.55}, {"measurement": "glycan array binding signal (z-score)", "setting": "[11]", "result": 4.91}, {"measurement": "glycan array binding signal (z-score)", "setting": "[12]", "result": -0.192}, {"measurement": "glycan array binding signal (z-score)", "setting": "Fuc(b1-3)GlcNAc", "result": -0.193}, {"measurement": "glycan array binding signal (z-score)", "setting": "[13]", "result": -0.171}, {"measurement": "glycan array binding signal (z-score)", "setting": "[14]", "result": -0.191}, {"measurement": "glycan array binding signal (z-score)", "setting": "[15]", "result": -0.186}, {"measurement": "glycan array binding signal (z-score)", "setting": "Gal(a1-6)Glc", "result": -0.186}, {"measurement": "glycan array binding signal (z-score)", "setting": "Gal(b1-3)Gal", "result": -0.181}, {"measurement": "glycan array binding signal (z-score)", "setting": "[16]", "result": -0.191}, {"measurement": "glycan array binding signal (z-score)", "setting": "Gal(b1-3)GlcNAc", "result": -0.188}, {"measurement": "glycan array binding signal (z-score)", "setting": "[17]", "result": -0.186}, {"measurement": "glycan array binding signal (z-score)", "setting": "[18]", "result": -0.193}, {"measurement": "glycan array binding signal (z-score)", "setting": "[19]", "result": -0.189}, {"measurement": "glycan array binding signal (z-score)", "setting": "[20]", "result": -0.195}, {"measurement": "glycan array binding signal (z-score)", "setting": "Kdn(a2-3)Gal(b1-4)Glc", "result": -0.191}, {"measurement": "glycan array binding signal (z-score)", "setting": "[21]", "result": -0.196}, {"measurement": "glycan array binding signal (z-score)", "setting": "[22]", "result": -0.184}, {"measurement": "glycan array binding signal (z-score)", "setting": "[23]", "result": -0.191}, {"measurement": "glycan array binding signal (z-score)", "setting": "[24]", "result": -0.191}, {"measurement": "glycan array binding signal (z-score)", "setting": "[25]", "result": -0.182}, {"measurement": "glycan array binding signal (z-score)", "setting": "[26]", "result": -0.196}, {"measurement": "glycan array binding signal (z-score)", "setting": "[27]", "result": -0.193}, {"measurement": "glycan array binding signal (z-score)", "setting": "[28]", "result": -0.184}, {"measurement": "glycan array binding signal (z-score)", "setting": "[29]", "result": -0.182}]}]}
